Screening results: PubChem BioAssay, National Center for Advancing Translational Sciences (NCATS)
AmpC detergent: AmpC beta-lactamase inhibition with detergent present; 370,000 tested, 0.041% active; AmpC hydrolysis of nitrocefin, absorbance 480 nm, 0.01% Triton; Potency, µM (highest dose often 114 µM), hits mostly inhibitors; note: nearly all actives have a fitted effect of over 25% in size
Target sequence (P00811 whole entry, looked up): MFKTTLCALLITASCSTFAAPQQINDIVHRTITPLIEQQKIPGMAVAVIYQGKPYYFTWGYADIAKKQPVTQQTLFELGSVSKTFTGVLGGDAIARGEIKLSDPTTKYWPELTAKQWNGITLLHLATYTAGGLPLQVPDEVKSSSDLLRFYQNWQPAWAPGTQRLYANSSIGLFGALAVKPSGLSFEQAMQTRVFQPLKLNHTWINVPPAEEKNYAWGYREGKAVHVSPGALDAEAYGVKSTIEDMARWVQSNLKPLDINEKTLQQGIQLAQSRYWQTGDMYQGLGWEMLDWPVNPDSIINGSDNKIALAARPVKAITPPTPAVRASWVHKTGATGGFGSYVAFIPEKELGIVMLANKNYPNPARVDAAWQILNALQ
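20 mM phosphate pH 7.0 + 0.01% (detergent screen) or 0.0001% Triton X-100; 5.3 nM AmpC reagent; cpd preinc 15 min RT; nitrocefin (800 uM stock) to start; A480 q20 s × 4 min; Activity was normalised to no-enzyme and no-compound control wells.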
AmpC inh no detg: AmpC beta-lactamase inhibition without detergent | P00811 | AmpC nitrocefin hydrolysis, absorbance 480 nm, 0.0001% Triton | Potency, µM (series often up to 57.1 µM), usual class: inhibitors | 330,000 tested, 0.52% active | AID 485341; note: nearly all actives have a fitted effect of over 20% in size
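AmpC (5.3 nM in the dispensed reagent) in 20 mM phosphate pH 7.0 with 0.01% (detergent screen) or 0.0001% Triton X-100 was preincubated with compounds for 15 min at room temperature. Nitrocefin was then added from an 800 uM solution, and hydrolysis was followed at 480 nm.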
FMDV inh: antivirals against foot and mouth disease virus | AID 1159524 | FMDV antiviral cell-based qHTS | Potency, µM (doses to about 57.9 µM), hits mostly inhibitors | 410,000 tested, 1.2% active; calls by dose curve; tested in HEK293T cells; note: read-out not given here; nearly all actives have a fitted effect of over 45% in size
Sm TGR inh: S. mansoni TGR enzyme inhibition. Q962Y6. AID 485364. purified TGR, DTNB reduction, TNB absorbance 405 nm. Potency, µM (doses to about 114 µM), usual class: inhibitors. 360,000 tested, 3% active; note: nearly all actives have a fitted effect of over 60% in size
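First, TGR (20 nM dispensed) and NADPH were mixed with compound. Second, a 15 min room-temperature incubation followed. Third, further NADPH and then DTNB were added to start the reaction. Finally, TNB absorbance was monitored kinetically.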
AMA1-RON2 inh: inhibitors of Plasmodium falciparum AMA1-RON2 interaction. AlphaScreen AMA1-biotinylated RON2 peptide binding. 360,000 tested, 0.2% active. Potency, µM (doses to about 58.2 µM), hits mostly inhibitors. AID 720542; note: nearly all actives have a fitted effect of over 45% in size
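AMA1 (3D7) with his tag at 25 nM final met compounds first, then biotinylated RON2 peptide at 25 nM; detection used donor plus acceptor beads, 10 µg/mL apiece, read by AlphaScreen after 30 min at room temperature.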
A number is an active result; . = inactive; ? = inconclusive; / = no result given; [ ] = dose if it differs, or a comment. The list is not random: actives were taken first. Their share in the collection is about 4.1%. Unless noted, calls come from the whole dose curve; as a rule, active = well fitted curve in the direction sought with a large enough effect; inconclusive = small, poorly fitted or top-dose-only effect, or another doubt; inactive = no such curve, though single readings can be large; an effect the other way counts as inactive or inconclusive.

SMILES	AmpC detergent	AmpC inh no detg	FMDV inh	Sm TGR inh	AMA1-RON2 inh
COc1ccccc1CN=c1c([N+](=O)[O-])nn(-c2ccc3c(c2)OCCO3)n1O	.	.	.	40µM	?
Cc1cccc(C(=O)N2CCc3cc(CNC(=O)c4ccco4)ccc32)c1	.	/	28.2µM	.	/
O=C1/C(=C/c2ccc(O)c(O)c2)SC(=S)N1Nc1ccccc1	.	25µM	.	.	?
CCCc1nn2c(=O)cc(COC(=O)C3CCCCC3)nc2s1	.	/	.	.	/
CN(C)CCCNC(=S)N(CCN(C)C)Cc1cc2cc3c(cc2[nH]c1=O)OCCO3	.	.	.	45µM	.
O=C(NC1CCCCC1)c1ccc(-c2cccc([N+](=O)[O-])c2)o1	?	.	.	.	.
CCOC(=O)c1ccc(N2C(=O)CC(C)(CC)CC2=O)cc1	.	.	.	.	.
N#Cc1c(NC(=O)CSc2ncnc3sccc23)oc(-c2ccco2)c1-c1ccco1	.	1.8µM	.	4µM	.
Cc1cccc(C(=O)Nc2cccc(NC(=O)c3ccccc3)c2)c1	.	22µM	.	.	.
CCN(CCO)c1ccc(N=Nc2cc(C)[nH]n2)cc1	.	.	12.6µM	.	.
CC(=O)Nc1ccc(NC(=S)NC(=O)/C=C/c2ccco2)cc1	.	.	.	18µM	.
OC(c1ccccc1)c1nc(/C=C/c2ccccc2)cs1 (stereo not drawn)	/	/	.	/	.
O=S(NCc1ccco1)C12CC3CC(CC(C3)C1)C2 (stereo not drawn)	.	.	/	22.4µM	.
CCCCCCCCCC(=O)O	/	.	.	/	.
COc1cc(=O)n2c(c1C(=O)NC(C)c1ccco1)CCN(C(=O)c1cc(C)cc(C)c1)CC2 (stereo not drawn)	/	/	.	/	/
O=C(c1ccc(Br)c([N+](=O)[O-])c1)N1CCN(Cc2ccccc2)CC1	?	.	.	.	.
O=C(CCn1ccc2cc(S(=O)(=O)N3CCCC3)ccc21)NCc1cccc(Br)c1	.	/	.	.	/
Cc1ccccc1OCC(=O)Nc1ccc(N2CCN(C(=O)c3ccco3)CC2)cc1	.	.	28µM	.	.
Cc1ccccc1-c1nc(SCc2cccnc2)c2c(=O)n(C)c(=O)n(C)c2n1	.	.	.	44.7µM	.
O=C(NNc1nc(-c2ccccc2)cs1)c1cccs1	.	8.9µM	.	.	.
C=CC[C@]12C=C(OC)C(=O)C(OC)=C1O[C@@H](c1ccc3c(c1)OCO3)[C@H]2C	/	/	.	/	.
COc1cc(OC)c(C2CC(=O)N3CN(c4ccc(C)cc4)CSC3=C2C#N)cc1OC (stereo not drawn)	?	.	.	8.91µM	.
CCOC(=O)c1cc(NC(=O)c2ccccc2)c(=O)n2c1oc1ccc(Cl)cc12	.	/	.	.	/
CCOc1cccc(C(=O)Nc2ccc3oc(Cc4ccc(Cl)cc4)nc3c2)c1	?	.	8.9µM	.	.
CSc1ncccc1C(=O)NCC1Cc2cc(-c3cnccn3)ccc2O1 (stereo not drawn)	/	/	.	/	/
SMILES	AmpC detergent	AmpC inh no detg	FMDV inh	Sm TGR inh	AMA1-RON2 inh
Cc1c(C(=O)NCC2CC2)sc2ncnc(NCCN3CCCCC3)c12	/	/	.	/	/
COc1ccc(CN2CCNC(=O)C2CC(=O)NCCCn2nnc3ccccc32)cc1C (stereo not drawn)	.	.	.	.	.
Oc1ccc(-c2csc(Nc3ccccn3)n2)cc1O	.	1.58µM	.	?	.
COC(=O)C1=C(C(=O)OC)C2C(C)=CC(C)=CN2C(C(=O)OC)=C1C(=O)OC (stereo not drawn)	.	.	.	40µM	.
COc1ccc(NS(=O)(=O)c2cccc(C(=O)NNC(=O)c3cccn3C)c2)cc1	?	.	.	.	.
O=C(O)c1ccc(-c2cccc([N+](=O)[O-])c2)o1	.	.	.	35µM	.
COc1ccccc1C(=O)Nc1cc(-c2cccc(Br)c2)nn1-c1ccccc1	.	/	.	.	/
CCCc1cc(NCCCCO)n2c(nc3ccccc32)c1C#N	.	.	.	.	.
COc1ccc2[nH]c(=O)c(CN(Cc3ccco3)Cc3nnnn3Cc3ccccc3)cc2c1	?	.	.	35µM	.
CCCCC/C=C\C\C=C/C=C/C=C/[C@@H](SC[C@H](N)C(=O)O)[C@@H](O)CCCC(=O)O	/	/	.[0.463 µM]	/	/
Cc1ccc(-c2nc3nc(C)cc(C)n3c2Nc2ccc3c(c2)OCCO3)cc1	.	/	.	.	/
CCOc1ccc(-c2nn(CC(=O)NC3CCCC3)c3c2cnc2ccc(F)cc23)cc1	.	/	.	.	/
Cc1nnc(SCC(=O)NCc2ccc(N(C)C)cc2)c2nn(-c3ccccc3)c(C)c12	.	/	.	.	/
O=C(Nc1ccc2oc(-c3cccnc3)nc2c1)c1ccco1	.	.	.	50µM	.
COc1ccccc1C1CN(Cc2ccc(Sc3nncn3C)o2)Cc2ccccc2O1 (stereo not drawn)	/	/	.	/	/
CCn1c(Oc2ccc(F)cc2F)nc2c1c(=O)n(C)c(=O)n2C	.	/	.	.	/
CCCCCc1c(-c2cccc(Cl)c2)ncn1CCc1ccccc1OC	/	/	.	/	.
CN(C)C(=S)SSC(=S)N(C)C	79.4µM	?	.	.	.
Cc1ccc2[nH]c(=O)c(CN(Cc3ccco3)S(=O)(=O)c3c(C)ccc4nsnc34)cc2c1	?	.	/	28µM	.
Cc1ccc(CN2CCC(CNC(=O)Nc3cccc(C)c3C)C2)cc1 (stereo not drawn)	.	/	.	.	/
O=C(Cn1nc(Cl)nc1Cl)c1cc2ccccc2oc1=O	?	.	.	14µM	.
CC1CCCC(C)N1c1nnc(NC(=O)Cn2c(=O)oc3ccccc32)s1 (stereo not drawn)	.	10µM	.	.	.
CN(C(=O)CSc1nc2c(c(=O)[nH]1)CCCC2)c1ccccc1	.	/	.	.	/
Cc1cc(C)cc(NC(=O)C(=O)NCC(c2cccnc2)N2CCOCC2)c1 (stereo not drawn)	.	/	.	.	/
COc1cc(NCCCC(C)N)c2ncccc2c1 (stereo not drawn)	.	.	.	35.5µM	.
SMILES	AmpC detergent	AmpC inh no detg	FMDV inh	Sm TGR inh	AMA1-RON2 inh
O=C(COc1ccc(Br)cc1)Nc1ccccc1C(=O)NC1CC1	?	3.2µM	.	.	.
Cc1cccc(OCC(=O)Nc2ccc(N3CCN(C(=O)c4ccccc4)CC3)cc2)c1	.	.	28µM	.	.[2.32 µM]
O=C(CSc1ccc(C(F)(F)F)cn1)Nc1ccccc1	.	.	.	.	.
COC(=O)[C@@H]1CCCN1Cc1ccc2c(c1)CN(Cc1cccn1-c1ccccn1)CCO2	/	/	.	/	/
CCCCCc1c(-c2cccc(OC)c2)ncn1CCc1ccccc1OC	/	/	28.2µM	/	.
Cc1ccc(/C=c2/sc3nnc(-c4ccccc4Cl)n3c2=O)o1	?	.	.	39.8µM	.
